# Assay results reported in the supplement of paper PMC8728848.
# Shown is part of a subset that was picked to be rich in the strongest signals.
# B1: PX14367A-bth-493-35-493 (Bacteroides thetaiotaomicron) (protein)
# chain: VSSDQVAVAGNAERLFNGAWYNLFEYGTTYANIGYRALQCQDDMMASDVVSRPKYGFNSSYQFNDVAIPSDGRTSFAWYLIYKTIDNCNTAISIKGDSEELRQAQGQALALRAFCYLHLVQHYQFTYLKDKDAPCVPIYTEPTTSGTKPKGKSTVAQVYQQIFDDLNLAQDYLTNYVRKGDGQKFKPNTDVVNGLMARAYLLTGQWGEAAKAAEAARKGYSLMTTTAEYEGFNNISNKEWIWGSPQTLSQSDASYNFYYLDATYVGAYSSFMADPHLMDTFVKGDIRLPLFQWMREGYLGYKKFHMRSDDTADLVLMRSAEMYLIEAEAKVRDGVALDQAVAPLNTLRTARGVGNYDVTGKTKEQVIDEILMERRRELWGEGFGITDVLRNQKAVERMALSEDMQKTEVDCWQEGGSFAKRNPLGHWFLNFPDGKAFSANSSYYLYAIPEKEINANPNL
# What was measured:
# Test in all cases: glycan array binding signal (z-score within array); higher = stronger binding
# Details in all cases: glycan notation: IUPAC condensed, linker removed
# [1] = target: Gal(b1-4)GlcNAc(b1-3)Gal(b1-4)GlcNAc(b1-3)Gal(b1-4)GlcNAc(b1-3)Gal(b1-4)GlcNAc(b1-2)Man(a1-3)[Gal(b1-4)GlcNAc(b1-3)Gal(b1-4)GlcNAc(b1-3)Gal(b1-4)GlcNAc(b1-3)Gal(b1-4)GlcNAc(b1-2)Man(a1-6)]Man(b1-4)GlcNAc(b1-4)[Fuc(a1-6)]GlcNAc
# Outline: (§1)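 The Consortium for Functional Glycomics database supplied 3228 glycan arrays, of which those lacking an available protein sequence were dropped. The binding signal, a within-array Z-score, was averaged across arrays of the same protein sequence and across linkers. Negative scores can be read as non-binding.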
# [2] = target: Gal(b1-4)GlcNAc(b1-3)Gal(b1-4)GlcNAc(b1-3)Gal(b1-4)GlcNAc(b1-3)Gal(b1-4)GlcNAc(b1-3)Gal(b1-4)GlcNAc(b1-2)Man(a1-3)[Gal(b1-4)GlcNAc(b1-3)Gal(b1-4)GlcNAc(b1-3)Gal(b1-4)GlcNAc(b1-3)Gal(b1-4)GlcNAc(b1-3)Gal(b1-4)GlcNAc(b1-2)Man(a1-6)]Man(b1-4)GlcNAc(b1-4)[Fuc(a1-6)]GlcNAc
# Outline: as §1
# Gal(b1-6)Gal = target: Gal(b1-6)Gal
# Outline: as §1
# Gal3S6S(b1-4)GlcNAc6S = target: Gal3S6S(b1-4)GlcNAc6S
# Outline: as §1
# [3] = target: GalNAc(b1-3)Gal(a1-4)Gal(b1-4)GlcNAc
# Outline: as §1
# [4] = target: GlcNAc(a1-4)Gal(b1-4)GalNAc
# Outline: as §1
# [5] = target: GlcNAc(b1-2)Man(a1-3)[GlcNAc(b1-4)][GlcNAc(b1-2)Man(a1-6)]Man(b1-4)GlcNAc(b1-4)[Fuc(a1-6)]GlcNAc
# Outline: as §1
# [6] = target: GlcNAc(b1-3)Gal(b1-4)GlcNAc(b1-3)Gal(b1-4)GlcNAc(b1-2)Man(a1-3)[GlcNAc(b1-3)Gal(b1-4)GlcNAc(b1-3)Gal(b1-4)GlcNAc(b1-2)Man(a1-6)]Man(b1-4)GlcNAc(b1-4)GlcNAc
# Outline: as §1
# [7] = target: GlcNAc6S(b1-3)Gal(b1-4)GlcNAc
# Outline: as §1
# Man(a1-2)Man(a1-3)Man = target: Man(a1-2)Man(a1-3)Man
# Outline: as §1
# [8] = target: Man(a1-2)Man(a1-3)[Man(a1-6)]Man(a1-6)[Man(a1-2)Man(a1-3)]Man(b1-4)GlcNAc(b1-4)GlcNAc
# Outline: as §1
# [9] = target: Man(a1-3)[Man(a1-6)]Man(b1-4)GlcNAc(b1-4)GlcNAc
# Outline: as §1
# [10] = target: Neu5Ac(a2-3)Gal(b1-3)GalNAc
# Outline: as §1
# [11] = target: Neu5Ac(a2-3)Gal(b1-3)GalNAc(b1-4)[Neu5Ac(a2-8)Neu5Ac(a2-3)]Gal(b1-4)Glc
# Outline: as §1
# [12] = target: Neu5Ac(a2-3)Gal(b1-3)GlcNAc(b1-3)GalNAc
# Outline: as §1
# [13] = target: Neu5Ac(a2-3)Gal(b1-4)GlcNAc(b1-3)Gal(b1-4)GlcNAc(b1-3)Gal(b1-4)GlcNAc
# Outline: as §1
# [14] = target: Neu5Ac(a2-3)Gal(b1-4)GlcNAc(b1-3)Gal(b1-4)GlcNAc(b1-3)Gal(b1-4)GlcNAc(b1-2)Man(a1-3)[Neu5Ac(a2-3)Gal(b1-4)GlcNAc(b1-3)Gal(b1-4)GlcNAc(b1-3)Gal(b1-4)GlcNAc(b1-2)Man(a1-6)]GalNAc
# Outline: as §1
# [15] = target: Neu5Ac(a2-3)Gal(b1-4)[Fuc(a1-3)]GlcNAc(b1-2)Man
# Outline: as §1
# [16] = target: Neu5Ac(a2-3)[GalNAc(b1-4)]Gal(b1-4)Glc
# Outline: as §1
# [17] = target: Neu5Ac(a2-6)Gal(b1-4)GlcNAc(b1-2)Man(a1-3)[Man(a1-6)]Man(b1-4)GlcNAc(b1-4)GlcNAc
# Outline: as §1
# [18] = target: Neu5Ac(a2-6)Gal(b1-4)GlcNAc(b1-2)[Neu5Ac(a2-6)Gal(b1-4)GlcNAc(b1-4)]Man(a1-3)[GlcNAc(b1-4)][Neu5Ac(a2-6)Gal(b1-4)GlcNAc(b1-4)Man(a1-6)]Man(b1-4)GlcNAc(b1-4)GlcNAc
# Outline: as §1
# [19] = target: Neu5Ac(a2-6)Gal(b1-4)GlcNAc(b1-3)Gal(b1-4)GlcNAc(b1-2)Man(a1-3)[Neu5Ac(a2-6)Gal(b1-4)GlcNAc(b1-3)Gal(b1-4)GlcNAc(b1-2)Man(a1-6)]GalNAc
# Outline: as §1
# [20] = target: Neu5Ac(a2-6)Gal(b1-4)GlcNAc(b1-3)[Neu5Ac(a2-6)Gal(b1-4)GlcNAc(b1-6)]GalNAc
# Outline: as §1
# [21] = target: Neu5Ac(a2-6)Gal(b1-4)GlcNAc(b1-6)[Gal(b1-3)]GalNAc
# Outline: as §1
# [22] = target: Neu5Ac(a2-6)GalNAc(b1-4)GlcNAc
# Outline: as §1
# [23] = target: Neu5Ac(a2-8)Neu5Ac(a2-3)[Gal(b1-3)GalNAc(b1-4)]Gal(b1-4)Glc
# Outline: as §1
# [24] = target: Neu5Ac(a2-8)Neu5Gc(a2-3)Gal(b1-4)GlcNAc
# Outline: as §1
binder,measurement,setting,value
B1,glycan array binding signal (z-score),[1],2.51
same,glycan array binding signal (z-score),[2],6.87
same,glycan array binding signal (z-score),Gal(b1-6)Gal,-0.332
same,glycan array binding signal (z-score),Gal3S6S(b1-4)GlcNAc6S,0.726
same,glycan array binding signal (z-score),[3],4.2
same,glycan array binding signal (z-score),[4],-0.551
same,glycan array binding signal (z-score),[5],-0.396
same,glycan array binding signal (z-score),[6],1.06
same,glycan array binding signal (z-score),[7],-0.213
same,glycan array binding signal (z-score),Man(a1-2)Man(a1-3)Man,0.44
same,glycan array binding signal (z-score),[8],-0.608
same,glycan array binding signal (z-score),[9],0.166
same,glycan array binding signal (z-score),[10],-0.407
same,glycan array binding signal (z-score),[11],-0.448
same,glycan array binding signal (z-score),[12],-0.042
same,glycan array binding signal (z-score),[13],-0.083
same,glycan array binding signal (z-score),[14],1.29
same,glycan array binding signal (z-score),[15],-0.443
same,glycan array binding signal (z-score),[16],-0.325
same,glycan array binding signal (z-score),[17],0.504
same,glycan array binding signal (z-score),[18],-0.361
same,glycan array binding signal (z-score),[19],6.47
same,glycan array binding signal (z-score),[20],-0.601
same,glycan array binding signal (z-score),[21],0.377
same,glycan array binding signal (z-score),[22],-0.719
same,glycan array binding signal (z-score),[23],-0.3
same,glycan array binding signal (z-score),[24],11.1
